The target in assay [1] is Metallo-beta-lactamase type 2 (Klebsiella pneumoniae) (UniProt C7C422). The experiment in a line: qHTS to identify inhibitors of the New Delhi Metallo-beta-lactamase (NDM): assay validation screen against the NCATS LOPAC Collection (AID 1794843).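 Note: nitrocefin turnover by NDM-1 measured as 485 nm absorbance at plateau; % is set by controls: 0 for no effect and ±100 for the full control effect.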 The method, boiled down: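 Nitrocefin hydrolysis (50 uM substrate stock) by NDM-1, 2 nM final, was followed by 485 nm absorbance after compound preincubation; buffer was 50 mM HEPES pH 7.0, 1 uM ZnSO4, 0.01% Tween20.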
Metallo-beta-lactamase type 2 (Klebsiella pneumoniae), sequence (C7C422 whole entry, looked up): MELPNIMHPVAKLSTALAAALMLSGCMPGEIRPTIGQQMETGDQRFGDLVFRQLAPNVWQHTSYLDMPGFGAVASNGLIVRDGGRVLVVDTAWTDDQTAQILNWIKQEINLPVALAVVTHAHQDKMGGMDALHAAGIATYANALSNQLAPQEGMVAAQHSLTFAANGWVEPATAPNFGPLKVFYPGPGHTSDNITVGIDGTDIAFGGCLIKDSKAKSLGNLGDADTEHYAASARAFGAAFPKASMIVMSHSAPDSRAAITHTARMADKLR

Assay [2] addresses Glutathione peroxidase 1 (Homo sapiens) (UniProt P07203). The experiment in a line: Primary qHTS Assay for Inhibitors of Recombinant Selenoprotein Glutathione Peroxidase 1 (GPX1) (AID 1845191). For activity, negative = inhibition: % is set by controls: 0 for no effect and ±100 for the full control effect. Note: nearly all actives have a fitted effect of over 65% in size. Note: potency is the fitted concentration of half-maximal effect. The method, boiled down: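 GR-coupled readout: NADPH consumption tracked by fluorescence, ex 340/em 450 nm, at t=0 and after 15 min at RT. Final mix 10 nM GPX1, 1 mM GSH, 0.5 mM CHP, 0.5 mM NADPH, 100 nM GR, 0.01% BSA, following 30 min enzyme–compound preincubation.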
In general terms: In qHTS, concentration-response curves come from the screen itself.

The target of assay [3] is Phospholipid hydroperoxide glutathione peroxidase GPX4 (Homo sapiens) (UniProt P36969). Description: Primary qHTS Assay for Inhibitors of Recombinant Selenoprotein Glutathione Peroxidase 4 (GPX4) (AID 1845192). Note: nearly all actives have a fitted effect of over 65% in size. Note: potency is the fitted concentration of half-maximal effect. Put shortly: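 Steps: GPX4 plus compound, 30 min RT; add GR/GSH/NADPH master mix; start with cumene hydroperoxide; read 340/450 nm fluorescence at 0 and 15 min. Finals were 200 nM GPX4, 1 mM GSH, 0.5 mM CHP, 0.5 mM NADPH, 100 nM GR.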
Phospholipid hydroperoxide glutathione peroxidase GPX4 (Homo sapiens), sequence (P36969 whole entry, looked up): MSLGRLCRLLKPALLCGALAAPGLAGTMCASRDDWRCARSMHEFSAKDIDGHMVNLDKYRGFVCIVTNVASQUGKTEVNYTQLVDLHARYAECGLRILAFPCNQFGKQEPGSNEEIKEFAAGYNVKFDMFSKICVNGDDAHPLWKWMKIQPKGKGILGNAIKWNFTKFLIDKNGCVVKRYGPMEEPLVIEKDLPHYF

Assay [4] concerns the target Luciferin 4-monooxygenase (Photinus pyralis) (UniProt P08659). Description: Primary firefly luciferase (FLuc) qHTS assay for identification of artifact compounds. (AID 1845220). Note: nearly all actives have a fitted effect of over 60% in size. The method, boiled down: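 D-luciferin and ATP (10 uM each, final) in Tris acetate buffer pH 7.6 were incubated with compounds for 15 min at room temperature. The reaction was started with 10 nM Photinus pyralis luciferase and luminescence read after 5 min. Percent inhibition was fitted to a 4-parameter Hill equation.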

The nature of assay [5]: Primary fluorescence-based thiol-reactive (MSTI) qHTS assay for identification of artifact compounds. (AID 1845221).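 Note: thiol-reactive compounds lower the probe fluorescence signal; nearly all actives have a fitted effect of over 65% in size.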 Put shortly: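 Curve-fitted percent inhibition (4-parameter Hill) derived from fluorescence, Ex 525/Em 598 nm, scaled with Acetyl-MSTI and MSTI; 1 h incubation at room temperature.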
Assay [6] relates to Nanoluciferase (engineered Oplophorus gracilirostris luciferase). The experiment in a line: Primary Nanoluciferase (NLuc) qHTS assay for identification of artifact compounds. (AID 1845222).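 Note: 0% = DMSO and -100% = no enzyme.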 Put shortly:
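Diluted conditioned medium from NLuc-expressing S16 cells treated with compounds for 15 min at room temperature, then Nano-Glo substrate added; luminescence read after 5 min. Percent inhibition versus no-enzyme and DMSO controls fitted to 4-parameter Hill equation.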

The nature of assay [7]: Primary redox qHTS assay for identification of artifact compounds. (AID 1845223).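 Note: 0% = DMSO and 100% = reference compound.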 Put shortly:
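Redox-cycling detection via DTT (250 uM final) oxidation coupled to Amplex Red (25 uM)/HRP (250 mU/mL) in HBSS. 15 min preincubation plus 30 min after DTT, room temperature. Ex/Em 525/598 nm; 4-parameter Hill fit against DMSO and 10 uM DA3003.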

Assay [8] in a line: qHTS profiling for inhibitors of Plasmodium falciparum proliferation (AID 504749).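 For activity, negative = inhibition: 0% = DMSO vehicle and full inhibition = artemisinin control.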 For all read-outs here: nearly all actives have a fitted effect of over 60% in size. Note: potency is the fitted concentration of half-maximal effect. The note with it: P. falciparum in erythrocytes, SYBR Green DNA, 72 h; for activity, negative = inhibition: at 28.7 µM (top of the series). The method, boiled down: (§1)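 Each compound contacts P. falciparum-infected red blood cells for 72 h at 37 C; lysis buffer (Tris, EDTA, saponin, Triton X, SYBR Green I) is added and fluorescence measured next morning; values normalized to controls.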

The test system of the next assay is 3D7. The assay is described as above. The note with it: P. falciparum in erythrocytes, SYBR Green DNA, 72 h; series mostly up to 28.7 µM. Put shortly:
as §1

A further assay deals with 7G8. The assay is described as above. The note with it: P. falciparum in erythrocytes, SYBR Green DNA, 72 h; series mostly up to 28.7 µM. Put shortly:
as §1

The nature of assay [9]: qHTS drug screen for cell cycle checkpoint inhibitors in PARPi-resistant BRCA-mutant ovarian cancer cell lines. (AID 1963452; calls by dose curve). The note with it: PEO1/OlaR viability, CellTiter-Glo luminescence, 96 h, stronger effect = lower value. Put shortly:
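PEO1, PEO4 and PEO1/OlaR ovarian cancer cells, 600 per well, exposed 96 h at 37C to a dilution series. Viability read by CellTiter-Glo luminescence, normalized to DMSO and empty wells; activity summarized as Z-AUC.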

Inconclusive results are not listed. The source made the active and inactive calls. Unless noted, calls come from the whole dose curve; as a rule, active = well fitted curve in the direction sought with a large enough effect; inconclusive = small, poorly fitted or top-dose-only effect, or another doubt; inactive = no such curve, though single readings can be large; an effect the other way counts as inactive or inconclusive.

Glutathione peroxidase 1 (Homo sapiens), sequence (P07203 whole entry, looked up): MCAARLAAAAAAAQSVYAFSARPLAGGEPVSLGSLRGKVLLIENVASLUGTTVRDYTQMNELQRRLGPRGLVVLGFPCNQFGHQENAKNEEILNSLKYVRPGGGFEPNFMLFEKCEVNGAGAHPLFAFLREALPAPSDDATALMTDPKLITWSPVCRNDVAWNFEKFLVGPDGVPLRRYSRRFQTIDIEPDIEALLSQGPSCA

`CNC(=O)[C@H]1O[C@@H](n2cnc3c(NCc4ccc(N)cc4)ncnc32)[C@H](O)[C@@H]1O`: the Potency entry in assay [1], in assay [2] and in assay [3] was “inactive” in each case.

Turning to `CCNc1nc2c(ncn2[C@H]2C[C@H](O)[C@@H](CO)O2)c(=O)[nH]1`, the Potency result in [1], in [2], in assay [3], in assay [4] and in [6] was “inactive” throughout. The compound was classed as inactive in assay [5] and in assay [7].

For `NCCCCCCCCCCN`, the Potency result in [1], in assay [2] and in assay [3] was “inactive” throughout.

For `N=c1ccn2c(n1)O[C@H]1[C@H](O)[C@@H](CO)O[C@H]12`, the Potency entry (in assay [1]; in assay [2]; in assay [3]; in the assay on 3D7; in the assay with 7G8) was “inactive” throughout. Moreover, the activity, negative = inhibition in [8] (parasite line A) is 4.44% (inactive); in [8] (parasite line B) it was 4.16% (inactive).

Regarding `CCN(CC)CCCCNc1ncc2cc(-c3c(Cl)cccc3Cl)c(NC(=O)NC(C)(C)C)nc2n1`, the Potency result in assay [1], in assay [4] and in [6] was “inactive” each time. Further, the Potency in [2] is 20.2 µM (active); in assay [3], 7.18 µM (active). The compound was called inactive in assay [5] and in assay [7].

Consider `NCCCS(=O)(=O)O`, for which the Potency entry in assay [1], in assay [2] and in [3] was “inactive” throughout.

Consider `C[C@@H](CN1CCC(Cc2ccccc2)CC1)[C@@H](O)c1ccc(O)cc1`, for which the Potency result in assay [1], in assay [2] and in [3] was “inactive” throughout.

As for `Oc1cc(O)cc(/C=C/c2ccc(O)c(O)c2)c1`, the Potency result in assay [1], in assay [2] and in [3] was “inactive” in each case.

Take `O=C(Nc1ccccc1)c1cc([N+](=O)[O-])ccc1Cl`: the Potency entry in [1], in assay [2] and in assay [3] was “inactive” in each case.

Consider `COc1cc(SC)ccc1C(=O)N1CCC(Cc2ccccc2)CC1`, for which the Potency result in assay [1], in [2] and in assay [3] was “inactive” each time.

As for `CCCCC#Cc1nc(NC)c2ncn([C@@H]3O[C@H](CO)[C@@H](O)[C@H]3O)c2n1`, the Potency result in assay [1], in [2] and in assay [3] was “inactive” in each case.

`CN1[C@@H](CC(=O)c2ccccc2)CCC[C@H]1C[C@H](O)c1ccccc1`: the Potency entry (in [1]; in assay [2]; in assay [3]; with 3D7) was “inactive” throughout. The activity, negative = inhibition in assay [8] (parasite line A) is -28.5% (inactive). Further, the results for the Potency (in assay [8] (parasite line B); in the assay on 7G8) were 12.6 µM (active) and 8.91 µM (active), respectively.

Regarding `C[N+]1(C)CCC(OC(=O)C(c2ccccc2)c2ccccc2)CC1`, the Potency entry in [1], in [2] and in assay [3] was “inactive” throughout.

As for `C[N+]1(C)C2CC(OC(=O)[C@H](CO)c3ccccc3)CC1C1OC12` (stereo partly drawn), the Potency result in assay [1], in [2] and in assay [3] was “inactive” throughout. The results for the Z-AUC in assay [9], in assay [9] (measured here: PEO1 parental Z-AUC) and in assay [9] (measured here: PEO4 Z-AUC) were 1.57 (inactive), 1.91 and 2.01, respectively.

Take `Nc1ccn([C@H]2O[C@H](CO)[C@@H](O)C2(F)F)c(=O)n1`: the Potency entry in [1] and in assay [3] was “inactive” each time.

`CN(C)c1nc2c(Br)c(Br)c(Br)c(Br)c2[nH]1`: in assay [2], the Potency entry was “inactive”.

Turning to `CC1(C)S[C@@H]2[C@H](NC(=O)[C@H](N)c3ccccc3)C(=O)N2[C@H]1C(=O)O`, in assay [2], the Potency result was “inactive”.

Consider `NC(N)=NC(=O)c1nc(Cl)c(N2CCCCCC2)nc1N`, for which the Potency result in assay [2] and in assay [3] was “inactive” throughout.

On to `CCCN(CC1CC1)c1nc(C)nc(Nc2c(Cl)cc(Cl)cc2Cl)c1Cl`, for which the Potency entry in assay [1] and in assay [3] was “inactive” in each case.

For `Cn1c(=O)c2[nH]c(-c3ccccc3)nc2n(C)c1=O`, the Potency entry in [1] and in assay [3] was “inactive” each time.

For the compound `O=C1C(SCCO)=C(SCCO)C(=O)c2ccccc21`, the Potency result in assay [1] and in [3] was “inactive” in each case.

On to `Cc1cc2c(cc1Cl)N(C(=O)Nc1ccc(Oc3cccnc3C)nc1)CC2`, for which the Potency result in [2] and in [3] was “inactive” each time.

For `COc1ccc(NC(=O)/C=C/c2ccc(Cl)cc2)cc1`, the Potency result in assay [2] and in [3] was “inactive” throughout.

Turning to `O=C(c1ccc(OCCCc2cnc[nH]2)cc1)C1CC1`, the Potency entry in assay [1] and in assay [3] was “inactive” throughout.

Turning to `CN(C)C(N)=NCCC[C@H](N)C(=O)O`, the Potency result in [1] and in assay [3] was “inactive” in each case.

Consider `COCCOc1cc2nc[nH]c(=O)c2cc1OCCOC`, for which the Potency result in assay [1] and in assay [3] was “inactive” each time.

The values are drawn from PubChem BioAssay (NCATS).
